Source: PubChem BioAssay (several laboratories)
An excerpt weighted towards active compounds, which were near 7.9% of everything screened.
M1 agonist: agonists of M1 muscarinic receptor; AID 626; B-score at 10 µM; hit rate 3% among 64,000; CHO-M1 cells, Fluo-4 calcium fluorescence, agonist mode; stronger effect = higher value;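 active = fluorescence rise, raw or as B-score row- and column-corrected plate score, outside the 99.7% band of its plate's samples, either direction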
Cav3 T inh: inhibitors of human Cav3.2 T-type calcium channel. Cav3.2-expressing cells, Fluo-4 calcium fluorescence FDSS; stronger effect = lower value. B-score at 10 µM. O95180. hit rate 4% among 100,000;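 active = single-dose well whose peak fluorescence ratio is a statistical outlier from its plate by either plate-standardised score or position-corrected B-score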
HER2 expr 66K: Her2 kinase expression inhibition; P04626; SKBR-3 HER2 protein level, AlphaScreen, 18-24 h; stronger effect = lower value; HER2 level % of control, % at 10 µM; hit rate 0.69% among 65,000;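 active = HER2 level under 5% of the carrier-only control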;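 also: lower value means stronger loss of Her2 protein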
Target sequence (P04626 whole entry, looked up): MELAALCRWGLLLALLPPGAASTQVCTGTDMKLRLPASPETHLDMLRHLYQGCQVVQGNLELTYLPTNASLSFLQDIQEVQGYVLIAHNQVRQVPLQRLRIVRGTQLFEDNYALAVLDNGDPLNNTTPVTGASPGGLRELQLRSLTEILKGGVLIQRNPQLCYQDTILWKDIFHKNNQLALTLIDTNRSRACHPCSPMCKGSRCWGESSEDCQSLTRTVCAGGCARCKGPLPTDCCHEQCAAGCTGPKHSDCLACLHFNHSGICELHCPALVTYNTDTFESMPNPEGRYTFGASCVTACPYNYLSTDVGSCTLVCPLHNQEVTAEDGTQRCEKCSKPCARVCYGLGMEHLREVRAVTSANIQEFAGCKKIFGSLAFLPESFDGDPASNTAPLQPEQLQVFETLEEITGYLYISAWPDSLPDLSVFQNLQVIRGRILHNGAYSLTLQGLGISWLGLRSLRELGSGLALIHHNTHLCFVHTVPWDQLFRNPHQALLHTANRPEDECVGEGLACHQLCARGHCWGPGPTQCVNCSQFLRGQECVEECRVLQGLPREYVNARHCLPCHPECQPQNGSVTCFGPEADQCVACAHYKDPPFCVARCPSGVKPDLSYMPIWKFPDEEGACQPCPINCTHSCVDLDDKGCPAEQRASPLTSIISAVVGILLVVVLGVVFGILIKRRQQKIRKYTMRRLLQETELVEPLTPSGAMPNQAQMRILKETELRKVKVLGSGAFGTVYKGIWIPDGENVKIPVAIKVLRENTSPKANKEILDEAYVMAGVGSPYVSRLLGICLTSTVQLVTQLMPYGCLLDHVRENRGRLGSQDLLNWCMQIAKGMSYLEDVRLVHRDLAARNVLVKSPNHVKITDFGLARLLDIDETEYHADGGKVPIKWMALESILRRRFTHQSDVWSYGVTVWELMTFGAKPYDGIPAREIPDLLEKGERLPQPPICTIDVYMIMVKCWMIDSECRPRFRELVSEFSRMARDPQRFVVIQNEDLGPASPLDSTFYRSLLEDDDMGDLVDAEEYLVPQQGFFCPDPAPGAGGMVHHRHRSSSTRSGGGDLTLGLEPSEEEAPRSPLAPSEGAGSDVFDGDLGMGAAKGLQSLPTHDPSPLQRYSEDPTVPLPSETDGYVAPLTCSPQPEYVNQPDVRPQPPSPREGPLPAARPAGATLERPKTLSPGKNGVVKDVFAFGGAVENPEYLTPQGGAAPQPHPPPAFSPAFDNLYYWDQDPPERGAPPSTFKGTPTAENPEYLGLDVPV
PLAP act: activators of human placental alkaline phosphatase. purified PLAP enzyme, luminescent substrate read-out; stronger effect = higher value. activation fold at 20 µM. hit rate 1.2% among 96,000. AID 696; in the data active = activation fold above about 2
M1 antagonist: M1 muscarinic receptor (rat) antagonism; hit rate 3.4% among 64,000; B-score at 10 µM; CHO-M1 cells, Fluo-4 calcium, ACh EC80 antagonist mode; stronger effect = lower value; AID 628;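 active = calcium fluorescence response, raw or row-and-column corrected B-score, differing from the plate sample mean either way at a set confidence level, mostly lower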
M1 antag confirm: confirmation of rat M1 muscarinic receptor antagonists | shares compounds with M1 antagonist | CHO-M1 cells, Fluo-4 calcium, ACh EC80 antagonism; stronger effect = lower value | calcium response (max-min fluorescence) at 10 µM | hit rate 43% among 1,700 | AID 677;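 active = calcium response below the same-plate mean of wells given acetylcholine alone at its 80%-effect dose, minus 3 SD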
mGluR4 antag: acts on human mGluR4 in M1 antagonist selectivity test. shares compounds with M1 antagonist. CHO-mGluR4 calcium flux, Fluo-4 fluorescence, glutamate EC80; stronger effect = lower value. fluorescence response (max-min) at 10 µM. hit rate 0.9% among 1,700. AID 678;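 active = fluorescence response below the plate's average for near-maximal glutamate wells, less 3 SD of those wells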;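 also: raw unnormalized fluorescence span taken in the window right after glutamate addition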
Numbers stand for hits; . = inactive; / = no result shown.

SMILES	M1 agonist	Cav3 T inh	HER2 expr 66K	PLAP act	M1 antagonist	M1 antag confirm	mGluR4 antag
Cc1ccc(NC(=O)c2ccco2)c(NC(=O)c2cccs2)c1	.	.	.	.	-3.89	.	.
Cc1cccn2c(=O)c3cc(C(=O)NCCCN4CCCC4=O)n(C)c3nc12	.	.	.	.	-3.09	615	.
COc1ccc(N2CCN(CCNC(=O)c3c(C)cc(=O)oc3C)CC2)cc1	.	.	.	.	-4.6	354	.
CC(=O)Nc1nc(C)c(-c2csc(Nc3cccc([N+](=O)[O-])c3)n2)s1	/	.	/	.	/	/	/
CCOC(=O)N1CCN(C(=O)C2CCN(Cc3nc(-c4ccccc4C)oc3C)CC2)CC1	.	/	.	.	-3.04	.	.
CC1(CC(=O)O)C(=O)N=C2C=CC=CN21 (centres undefined)	.	.	.	/	.	/	/
O=C1CC(c2ccccc2)CC(O)=C1C=NCCN1CCNCC1 (centres undefined)	.	.	.	.	.	/	/
CCOc1ccc(S(=O)(=O)Nc2cc(Cl)ccc2O)cc1	.	.	/	.	-3.1	457	.
CN(C)c1ccc(-c2nn3c(-c4ccccc4Cl)nnc3s2)cc1	.	.	.	.	-5.89	.	.
COc1cccc(-c2nc(CS(=O)(=O)CC(=O)NCCC(C)C)c(C)o2)c1	.	.	.	/	.	/	/
COc1ccc(NC(=O)C2CCN(S(=O)(=O)c3cccnc3)CC2)cc1Cl	.	/	.	/	.	/	/
COC(=O)C1NC(=O)N2C(C(=O)OC)C(C)(C)S[C@H]12 (some centres undefined)	/	.	/	/	/	/	/
O=C(c1cccs1)N1CCN(C2CCN(Cc3ccccc3)CC2)CC1	.	.	.	.	-4.85	443	.
Cc1cc(C)cc(C(=O)NC(CC(N)=O)c2ccc(NC3CCCCC3)c([N+](=O)[O-])c2)c1 (centres undefined)	/	.	/	/	/	/	/
COc1ccc2cc3cc(C(=O)NCCN4CCN(Cc5ccccc5)CC4)oc3nc2c1	.	.	.	.	-2.2	486	.
O=C(CCc1nc2ccccc2[nH]1)N1CCN(C(=O)c2ccco2)CC1	.	/	.	/	.	/	/
O=C(NCCCN1CCC(Cc2ccccc2)CC1)C1CC(=O)N(C2CCCC2)C1 (centres undefined)	.	.	.	.	-3.3	508	.
C/C(=C\c1ccccc1)C(=O)Nc1cc(C)on1	/	.	/	.	/	/	/
O=C(C1CCCO1)N1CCN(c2c3c(nc4cc(-c5ccc(F)cc5)nn24)CCC3)CC1 (centres undefined)	.	.	.	.	-3.6	.	.
COc1ccccc1C1C(C#N)=C(N)Oc2cc(C)n(CCCn3ccnc3)c(=O)c21 (centres undefined)	.	.	.	2	-2.6	379	.
Cn1c(SCC(=O)Nc2nccs2)nnc1-c1ccncc1	.	.	.	.	-6.1	.	.
c1ccc(-c2nc(N3CCNCC3)nc3ccccc23)cc1	/	.	/	.	/	/	/
CC(NC(=O)Nc1nnc(C(F)(F)F)s1)(C(F)(F)F)C(F)(F)F	.	-7.7	.	.	-1.3	513	.
O=C(O)CCSc1nnnn1-c1ccccc1	.	.	.	.	.	/	/
CCCc1[nH]nc2c1C(Cc1ccccc1)C(C#N)=C(N)O2 (centres undefined)	.	.	.	.	-2.25	.	.
SMILES	M1 agonist	Cav3 T inh	HER2 expr 66K	PLAP act	M1 antagonist	M1 antag confirm	mGluR4 antag
Cc1cccc(NC(=S)N2N=CCC2c2ccccc2)c1 (centres undefined)	/	.	/	.	/	/	/
C=CCc1ccccc1OCCCCN1CCCC1	.	.	.	.	-3.42	367	.
Cc1ccccc1S(=O)(=O)Cc1ccc(C(=O)N2CC(C)CC(C)C2)o1 (centres undefined)	.	.	.	.	.	/	/
COc1ccc2oc(=O)c(C(=O)N3CCN(C45CC6CC(CC(C6)C4)C5)CC3)cc2c1	.	/	.	/	-3	.	.
Cc1sc(/N=C/c2ccccc2O)c(C#N)c1C	/	/	/	.	/	/	/
CCC(=O)Nc1cc(C)c(NC(=O)c2ccccc2OC)cn1	.	.	.	.	.	/	/
CC(OCC(O)CN(C)CCOc1ccccc1)c1ccc(Cl)cc1 (centres undefined)	.	.	.	.	-1.95	511	.
Cc1cc2c(c(=O)n1Cc1ccccn1)C(c1ccc3c(c1)OCO3)C(C#N)=C(N)O2 (centres undefined)	.	.	.	.	.	/	/
CCOC(=O)N1CCN(C(=O)c2ccc3c(=O)n4c(nc3c2)CCCCC4)CC1	.	.	.	.	-5.3	300	.
O=C(Cn1ncc2c(=O)oc3ccccc3c21)NCCN1CCN(c2ccccc2F)CC1	.	.	.	.	.	/	/
CCn1c(SCc2nnc(-c3ccccc3)o2)nc2c1c(=O)n(C)c(=O)n2C	.	/	.	.	.	/	/
CCOC(=O)N1CCN(C(=O)c2ccc3c(=O)n(CCOC)c(=O)[nH]c3c2)CC1	.	/	.	.	-2.1	.	.
COc1ccc(Br)cc1CN1CCCC(C(=O)N2CCCCCC2)C1 (centres undefined)	.	.	.	.	-3.15	313	.
O=C(Cn1c(CN2CCCCC2)nc2ccccc2c1=O)NCc1ccco1	.	.	.	.	.	/	/
CCN1CCN(Cc2nc3c(c(=O)n(C)c(=O)n3C)n2Cc2cccc3ccccc23)CC1	.	.	.	.	-2.8	.	.
O=C(Cn1nnc(-c2ccncc2)n1)N1CCc2ccccc21	/	.	.	.	/	/	/
Cc1ccc(OC(=O)COc2ccccc2)c(-n2nc3ccccc3n2)c1	/	.	/	.	/	/	/
O=C(Nc1ccc2c(c1)OCO2)c1ccc(S(=O)(=O)NCC2CCCO2)cc1 (centres undefined)	.	/	.	.	.	/	/
Cc1ccc(Cl)cc1N(CC(=O)N1CCCCCC1)S(C)(=O)=O	.	.	.	.	-2.87	.	.
CCCN(CCC)CCCNC(=O)c1cc2cc3ccc(OC)cc3nc2o1	.	.	.	.	-6.97	437	.
O=C(c1cc2nc3c(c(C(F)(F)F)n2n1)CCc1ccccc1-3)N1CCN2CCCC2C1 (centres undefined)	.	/	.	/	-3.1	343	.
Cc1cc(C(C)(C)C)cc(C)c1CC1=NCCN1	.	.	.	/	-8.41	412	.
CCCCCCNC(=O)c1c(O)c2cccc3c2n(c1=O)CCC3	/	.	.	.	/	/	/
CCc1nnc(NCC(=O)N2CCc3ccccc32)s1	.	.	.	.	-4.8	.	.
COC(=O)Cn1cnc2c(nnn2-c2cccc(Cl)c2)c1=O	/	/	.	/	/	/	/
NC(=O)[C@H]1CC2(CC(c3cccc(NC(=O)[C@H]4CCC(=O)N4)c3)=NO2)CN1C(=O)c1cc([N+](=O)[O-])cc([N+](=O)[O-])c1 (some centres undefined)	/	.	/	/	/	/	/
CN1C=CC=C/C1=C1\SC(=S)N(C2CCCCC2)C1=O	.	.	/	.	-6.09	488	.
Cc1cc(N2CCN(C/C=C/c3ccccc3)CC2)n2ncnc2n1	.	.	.	.	-1.6	.	.
CCOC(=O)CSc1nnc(CNC(=O)c2ccc(S(=O)(=O)N3CCCC3)cc2)n1C	.	/	.	.	-1.2	.	.
